Measured values from the OligoGym collection.

What follows are sequences tested against SLC39A12 (assay: pooled miR-30 sensor sort-seq; sequence = guide strand). Details: shRNA.

Compared with TTGTGTTTGAACATGAGTCATT, TTGCAGTTGATTTTACTCCAAC is lower in sensor-assay potency score (higher = more potent): -0.725 for the first, -1.11 for the second.

Compared with TTTTGATACAAGTACTTCTGGT, TTTGATACAAGTACTTCTGGTC is higher in sensor-assay potency score (higher = more potent): -0.57 for the first, 0.47 for the second.

What follows are sequences tested against SLC39A3 in the same assay as above. Details: shRNA.

Compared with TCAGTGTTGAAAATGCATCAGA, TCTGTCTCGATGATCTTCACGG is higher in sensor-assay potency score (higher = more potent): -0.941 for the first, -0.084 for the second.

Compared with TTAAAAAGTAGCAGTGCTCTGA, TGATTATCAGGTGACAACCGAC is lower in sensor-assay potency score (higher = more potent): 0.00339 for the first, -1.07 for the second.

Compared with TAGTCGGTGCTGATGTGGCCGA, TTTCTGGACACTAGGCACGAGG is lower in sensor-assay potency score (higher = more potent): -1.33 for the first, -1.43 for the second.

First: TAGGTGGGTAGTCTGGTCTGAT
Second: TACCTTTTCCCTCACAGCGGGC
The sensor-assay potency score (higher = more potent) of the first is higher: -0.578 for the first, -1.41 for the second.

Compared with TTACCTTTTCCCTCACAGCGGG, AAAATCTGTCTCGATGATCTTC is higher in sensor-assay potency score (higher = more potent): -0.333 for the first, 0.079 for the second.

First: TTGCAGAGAGAGAGGATCTTTT
Second: TGTCTCGATGATCTTCACGGGG
The sensor-assay potency score (higher = more potent) of the first is lower: -0.914 for the first, -0.768 for the second.

The sequences below were run against SLC44A2 in the same assay as above. Details: shRNA.

Going from TTGTTGGTCTTGTTCAAGGGTT to TTATAGTACTCAAAGTCCCGGG, the sensor-assay potency score (higher = more potent) rises from -0.803 to 0.0732.

Going from TTTGATGAGTGCAATCGCGATG to TATAGTACTCAAAGTCCCGGGA, the sensor-assay potency score (higher = more potent) rises from -0.724 to -0.338.

First: TTACTTGTTTCTCGCAGTCTGG
Second: TCAGACACAAACACCGTCCTTC
The sensor-assay potency score (higher = more potent) of the first is lower: -0.794 for the first, 0.677 for the second.

Going from TACTTGTTTCTCGCAGTCTGGA to TGTAGCAGTGAAATATTCCGTA, the sensor-assay potency score (higher = more potent) rises from -0.0969 to 0.424.

First: TCTTTGATGAGTGCAATCGCGA
Second: TAATCCAGTACCAAGAGACGGT
The sensor-assay potency score (higher = more potent) of the first is lower: -1.09 for the first, 0.196 for the second.

Work on TTATAGACCGCTTCGTTGGAAG yielded a sensor-assay potency score (higher = more potent) of -0.973.

The sequences below were run against SLC45A3 in the same assay as above. Details: shRNA.

First: TGAACTTCTCCTCTACCCCCAC
Second: TAAAACAGCGTGAAGGTCATGA
The sensor-assay potency score (higher = more potent) of the first is lower: -0.547 for the first, 0.302 for the second.

Compared with TAGGTGTGTCTCAACTAGGAGG, AAAGGTTAGCAGGTTGACCAGC is higher in sensor-assay potency score (higher = more potent): -0.961 for the first, -0.476 for the second.

Compared with TTTGGGCAGGAACACCTGCTTC, TTCATCATAGTGTCTCCGGGCC is higher in sensor-assay potency score (higher = more potent): -1.54 for the first, 0.0522 for the second.

Compared with TCTTGTCAAATACTACCTGTGT, TAGCAGGTTGACCAGCAAGAGC is lower in sensor-assay potency score (higher = more potent): -0.281 for the first, -1.81 for the second.

First: TAGGCAGTGACAGACTGGCTGA
Second: AAGGTCATGAGTGCCATCCAGC
The sensor-assay potency score (higher = more potent) of the first is higher: -0.555 for the first, -1.03 for the second.

Going from AAATCCGTGTAAAACAGCGTGA to TAGCTGTTAACCCTGAGCCTGG, the sensor-assay potency score (higher = more potent) falls from -0.511 to -0.971.
